A short description of assay [1]: ATG_XTT_Cytotoxicity: Cytotoxicity Assessment in the Attagene TRANS-FACTORIAL HepG2 Assay (AID 2283584). The method in brief:
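HepG2 cells transiently transfected with GAL4-UAS multiple reporter units, dosed 24 h; cytotoxicity read by XTT as loss of signal versus DMSO baseline.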

Assay [2] is described as follows: TOX21_p53_BLA_p2_viability: Viability Assessment in the Tox21 HCT-116 p53 Agonism Beta-lactamase Assay, Phase 2 (AID 2283591).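 Further: actives lower the ATP signal meaning cytotoxicity.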 The method in brief:
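Cytotoxicity readout: CellTiter-Glo ATP luminescence, 30 min at room temperature, after the beta-lactamase read. Cells were HCT116 exposed 16 h at 37C to compounds pin-transferred at 217-fold dilution from DMSO stocks.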

The target of assay [3] is Cellular tumor antigen p53 (Homo sapiens) (UniProt P04637). The assay can be described thus: TOX21_p53_BLA_p2_ratio: Tox21 HCT-116 p53 Agonism Beta-lactamase Assay, Ratio, Phase 2 (AID 2283592). The method in brief: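 First, HCT116 reporter cells settle for 5 h at 37C. Next, DMSO compound solutions are pinned in (217-fold dilution) and left 16 h. Finally, CCF4-AM substrate is loaded 2 h at room temperature and the 460/530 nm ratio read.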
Cellular tumor antigen p53 (Homo sapiens), sequence (P04637 whole entry, looked up): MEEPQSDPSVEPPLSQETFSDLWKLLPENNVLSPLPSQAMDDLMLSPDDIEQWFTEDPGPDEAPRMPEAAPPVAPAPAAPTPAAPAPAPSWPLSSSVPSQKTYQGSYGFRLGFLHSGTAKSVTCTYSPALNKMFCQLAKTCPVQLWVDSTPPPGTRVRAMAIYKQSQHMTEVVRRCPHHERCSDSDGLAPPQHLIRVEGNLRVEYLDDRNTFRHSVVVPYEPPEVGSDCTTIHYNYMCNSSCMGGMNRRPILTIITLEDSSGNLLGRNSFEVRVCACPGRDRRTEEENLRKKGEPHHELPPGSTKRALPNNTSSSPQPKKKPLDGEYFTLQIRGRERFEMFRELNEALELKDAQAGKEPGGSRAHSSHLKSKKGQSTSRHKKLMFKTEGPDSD

The nature of assay [4]: TOX21_p53_BLA_p3_viability: Viability Assessment in the Tox21 HCT-116 p53 Agonism Beta-lactamase Assay, Phase 3 (AID 2283593).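 Further: cells exposed to compound for 16 h before reading.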 The method in brief: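 Cellular ATP was quantified by CellTiter-Glo luminescence, read after 30 min at room temperature. Beforehand, HCT116 cells (4000/well) received compound 5 h post-seeding, 217-fold diluted from DMSO, then incubated 16 h at 37C.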

The nature of assay [5]: TOX21_p53_BLA_p4_viability: Viability Assessment in the Tox21 HCT-116 p53 Agonism Beta-lactamase Assay, Phase 4 (AID 2283597).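 Further: hits lower the luminescence signal meaning cytotoxicity.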 The method in brief:
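4000 HCT116 cells per well; 5 h attachment; compounds from DMSO, 217-fold dilution; 16 h at 37C. Then CCF4-AM, 2 h RT, followed by CellTiter-Glo, 30 min RT, luminescence. Decrease = cytotoxicity.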

Assay [6] can be described thus: TOX21_p53_BLA_p5_viability: Viability Assessment in the Tox21 HCT-116 p53 Agonism Beta-lactamase Assay, Phase 5 (AID 2283600). The method in brief: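 Decreased CellTiter-Glo luminescence denotes lost viability. Exposure: 16 h at 37C, 5% CO2, with compounds from DMSO stocks diluted 217-fold in wells of 4000 cells.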
Assay [7] deals with Cellular tumor antigen p53 (Homo sapiens) (UniProt P04637). The assay can be described thus: TOX21_p53_BLA_p3_ratio: Tox21 HCT-116 p53 Agonism Beta-lactamase Assay, Ratio, Phase 3 (AID 2283596). The method in brief:
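Cells were seeded at 4000/well, rested 5 h at 37C, then dosed with DMSO compound solutions (217-fold dilution) for 16 h. CCF4-AM substrate was loaded for 2 h at room temperature, and the 460/530 nm emission ratio was fitted for gain of signal versus DMSO.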

Assay [8] has the same target. The assay can be described thus: TOX21_p53_BLA_p5_ratio: Tox21 HCT-116 p53 Agonism Beta-lactamase Assay, Ratio, Phase 5 (AID 2283599). The method in brief: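 Beta-lactamase reporter ratio (blue 460 nm over green 530 nm, 405 nm excitation) after 2 h CCF4-AM loading, in HCT-116 cells exposed 16 h at 37 C to compounds pinned at 217-fold dilution. Increases relative to DMSO baseline scored.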

Assay [9] has the same target. The assay can be described thus: TOX21_p53_BLA_p4_ratio: Tox21 HCT-116 p53 Agonism Beta-lactamase Assay, Ratio, Phase 4 (AID 2283601). The method in brief: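 Signal is the blue/green (460nm/530nm) ratio of cleaved versus uncleaved CCF4-AM substrate, read after 2 h substrate loading. Cells were HCT116 carrying the p53-responsive beta-lactamase reporter, dosed 16 h at 37C, 5% CO2; CellTiter-Glo measured in parallel.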

Each structure is given as a SMILES string. Records with an inconclusive call do not appear. Active and inactive are the calls of the source. How the source made its calls: active means hit-call score of the fitted dose curve at least 0.9, where 1 is the maximum; inconclusive means response in the unintended direction; inactive means score below 0.9.

`O=P(c1ccccc1)(c1ccccc1)c1ccccc1`: the compound was classed as inactive in [1], in assay [2], in [3], in [4], in assay [5] and in [6].

On to `COc1ccc(Nc2ccccc2)c(C)c1`, for which the compound was called inactive in [1], in assay [2], in [3], in [4], in [7] and in assay [5]. Further, the result in assay [8], in assay [6] and in [9] was inactive.

In the case of `CCCC(=O)C(C)=O`, the compound was called inactive in [1], in assay [2], in assay [3], in assay [4], in assay [7] and in assay [8]. The call in [6] and in assay [9] was inactive.

As for `O=C(O)Cc1cccc2ccccc12`, the outcome in assay [1], in assay [2], in assay [3], in assay [4], in assay [7] and in [8] was inactive. Also, the compound was classed as inactive in assay [6] and in assay [9].

`CCCC1CCC(=O)O1` (stereo unspecified): the call in assay [1], in [2], in assay [3], in assay [7], in assay [5] and in assay [9] was inactive.

With `COc1cccc(OC)c1`, the outcome in [1], in assay [2], in assay [3], in assay [4], in assay [6] and in assay [9] was inactive.

As to `O=C(O)CN(CCN(CC(=O)O)CC(=O)O)CCN(CC(=O)O)CC(=O)O`, the result in [1], in [2], in assay [3], in assay [7], in assay [5] and in assay [8] was inactive. Further, the compound was called inactive in assay [6] and in assay [9].

Take `O=C(O)c1cccc(C(F)(F)F)c1`: the result in assay [1], in assay [2], in assay [3], in [4], in [7] and in [5] was inactive. For the same compound, the result in assay [8], in assay [6] and in assay [9] was inactive.

Take `CCCCCCCCCCCCCCCC(=O)O`: the outcome in assay [1], in assay [2], in [3], in [4], in assay [7] and in [8] was inactive. Moreover, the outcome in assay [6] and in assay [9] was inactive.

`CCCCCNCCCCC`: the compound was classed as inactive in assay [1], in [2], in assay [3], in assay [4], in assay [7] and in assay [8]. Also, the result in [9] was inactive.

On to `O=[N+]([O-])c1cc(C(F)(F)F)ccc1Cl`, for which the compound was classed as inactive in [1], in assay [2], in assay [3], in assay [4], in assay [7] and in assay [5]. The result in assay [6] and in [9] was inactive.

For the compound `CCCCCCCCCC=O`, the outcome in [1], in [2], in [3], in [4], in [7] and in assay [6] was inactive. The outcome in assay [9] was inactive.

On to `CCCCO`, for which the compound was classed as inactive in [1], in assay [2], in assay [3], in [7], in [5] and in assay [8]. Moreover, the compound was classed as inactive in assay [6] and in assay [9].

Take `CCCCCCCCC`: the compound was classed as inactive in assay [1], in assay [2], in assay [3], in assay [7], in [5] and in assay [6]. For the same compound, the result in assay [9] was inactive.

As to `CC(=O)Nc1ccc(C)cc1C`, the result in [1], in assay [2], in assay [3], in [4], in [7] and in assay [8] was inactive. Moreover, in assay [9], the outcome was inactive.

Consider `c1ccc(CCCc2ccccn2)cc1`, for which the compound was called inactive in assay [1], in assay [2], in assay [3], in assay [4], in assay [7] and in [8]. The call in [6] and in assay [9] was inactive.

As for `COC(=O)Cc1cccc2ccccc12`, the call in assay [1], in [2], in assay [3], in [4], in assay [7] and in [5] was inactive. Moreover, the outcome in assay [8], in [6] and in assay [9] was inactive.

As to `O=C[C@@H](O)[C@H](O)[C@H](O)CO`, the outcome in assay [1], in [2], in assay [3], in [4], in assay [6] and in assay [9] was inactive.

Regarding `CC1(C)CCC(C)(C)c2cc(C(=O)Nc3ccc(C(=O)O)cc3)ccc21`, the outcome in [1] was inactive. The AC50 (in general, the concentration at which the activity in the assay is half-maximal) in [2] is 28.1 µM (active); in assay [3], 61.2 µM (active); in assay [4] it was 46.1 µM (active); in assay [7] it was 72.4 µM (active); in [5], 32.5 µM (active); in assay [8], 46.2 µM (active). The AC50 in [6] was 39.5 µM (active); in [9], 46.9 µM (active).

`CC(C)(C)c1cc(CCC(=O)NN)cc(C(C)(C)C)c1O`: the result in [1], in assay [2], in assay [3], in assay [4], in assay [7] and in assay [8] was inactive. Further, the compound was classed as inactive in [6].

As to `COC(=O)OC`, the call in assay [1], in assay [2], in [3], in assay [4], in assay [7] and in assay [5] was inactive. In addition, the outcome in assay [8], in assay [6] and in assay [9] was inactive.

On to `CCCCCCCCCCCCCCCCCC(=O)OCC(CC)CCCC` (stereo unspecified), for which the call in [1], in assay [2], in [3], in [4], in assay [8] and in assay [9] was inactive.

`Nc1cc([N+](=O)[O-])ccc1O`: the call in assay [1], in [2], in [3], in assay [7], in assay [5] and in assay [8] was inactive. Also, the result in assay [6] and in assay [9] was inactive.

As for `CC1(CO)CN(c2ccccc2)NC1=O` (stereo unspecified), the compound was called inactive in assay [1], in assay [2], in assay [3], in [7], in assay [5] and in assay [8].

As for `CCN(CC)c1ccc2c(-c3ccccc3C(=O)O)c3ccc(=[N+](CC)CC)cc-3oc2c1`, the result in assay [1], in assay [2], in [3], in assay [4], in [7] and in [5] was inactive. Besides, the outcome in assay [8], in [6] and in assay [9] was inactive.

As for `O=C(Oc1ccccc1)c1ccc(O)cc1`, the call in assay [1], in assay [2], in [3], in assay [4], in [7] and in assay [8] was inactive. Besides, the compound was called inactive in [6] and in assay [9].

`Clc1nc(C(Cl)(Cl)Cl)c(Cl)c(Cl)c1Cl`: the compound was called inactive in assay [1], in assay [2], in assay [3], in [4], in assay [7] and in [8]. Moreover, the compound was called inactive in [6] and in assay [9].

Regarding `CCc1ccc(C=O)cc1`, the outcome in assay [1], in assay [2], in [3], in assay [4], in assay [7] and in assay [6] was inactive.

With `CC(=O)OCc1ccc2c(c1)OCO2`, the result in [1], in assay [2], in assay [3], in assay [4], in assay [7] and in assay [8] was inactive. Further, the call in [6] and in [9] was inactive.

For `O=C(O)c1snc(Cl)c1Cl`, the call in assay [1], in assay [2], in [3], in [4], in assay [7] and in assay [8] was inactive. For the same compound, the outcome in assay [6] and in [9] was inactive.

Regarding `Nc1cc(Cl)c(O)c(Cl)c1`, the compound was called inactive in assay [1], in assay [2], in assay [3], in assay [4], in assay [7] and in [5]. The result in [8] and in assay [9] was inactive.

Regarding `Fc1c(F)c(F)c(Br)c(F)c1F`, the outcome in assay [1], in [2], in [3], in assay [7], in assay [5] and in assay [9] was inactive.

The values above are taken from PubChem BioAssay (EPA / NIEHS).
